In PubChem BioAssay AID1159580 (chemical genetic matrix, 2015):
Screen size: about 5,500 compounds; about 2,000 (36%) were called active. Another 18% or so got no clear call; they are omitted. Cut-off read from the data, not from the text of the source: active = normalized growth mostly below about 0.91 (no sharp cut-off); inconclusive = no clear call, values can overlap the other calls; inactive = mostly above about 0.92. This is one part of the list.

Experiment: chemical genetic growth profiling, strain panel (AID 1159580);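 note: tested at 20 µM; growth read once vehicle control cultures reached saturation at 30 °C; 1 = growth at the plate median or of vehicle wells; lower values mean less growth of the strain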
Conditions: growth OD
[1] = S. cerevisiae deletion strains, locus YAL013W, strain DEP1, hits give low values
[2] = S. cerevisiae deletion strains, locus YDR150W, strain NUM1, hits give low values
[3] = S. cerevisiae deletion strains, locus YGR229C, strain SMI1, hits give low values
[4] = S. cerevisiae deletion strains, locus YHR030C, strain SLT2, hits give low values
[5] = S. cerevisiae deletion strains, locus YJR075W, strain HOC1, hits give low values
[6] = S. cerevisiae deletion strains, locus YNL322C, strain KRE1, hits give low values
[7] = S. cerevisiae deletion strains, locus YPL055C, strain LGE1, hits give low values

Measured: normalized growth

O=C(O)C1=CC(=C(c2ccc(O)c(C(=O)O)c2)c2ccc(O)c(C(=O)O)c2)C=CC1=O
active: [3] 0.823 | S. cerevisiae deletion strains, locus YMR058W, strain fet3, hits give low values 0.714 | S. cerevisiae deletion strains, locus YOR106W, strain vam3, hits give low values 0.836 | S. cerevisiae deletion strains, locus YPL051W, strain arl3, hits give low values 0.907
inactive: [1] 0.976 | S. cerevisiae deletion strains, locus YAL021C, strain ccr4, hits give low values 0.952 | S. cerevisiae deletion strains, locus YAL026C, strain drs2, hits give low values 0.983 | S. cerevisiae deletion strains, locus YAL030W, strain snc1, hits give low values 0.986 | S. cerevisiae deletion strains, locus YAL040C, strain CLN3, hits give low values 1.02 | S. cerevisiae deletion strains, locus YBL061C, strain skt5, hits give low values 0.963 | S. cerevisiae deletion strains, locus YBR009C, strain hhf1, hits give low values 1 | S. cerevisiae deletion strains, locus YBR023C, strain chs3, hits give low values 0.976 | S. cerevisiae deletion strains, locus YBR171W, strain sec66, hits give low values 0.963 | S. cerevisiae deletion strains, locus YBR231C, strain swc5, hits give low values 0.954 | S. cerevisiae deletion strains, locus YBR279W, strain paf1, hits give low values 0.968 | S. cerevisiae deletion strains, locus YCL011C, strain gbp2, hits give low values 0.974 | S. cerevisiae deletion strains, locus YCL016C, strain dcc1, hits give low values 0.995 | S. cerevisiae deletion strains, locus YCL061C, strain MRC1 (second series), hits give low values 0.98 | S. cerevisiae deletion strains, locus YCL061C, strain MRC1, hits give low values 0.999 | S. cerevisiae deletion strains, locus YCL069W, strain vba3, hits give low values 0.972 | S. cerevisiae deletion strains, locus YCR088W, strain abp1, hits give low values 0.985 | S. cerevisiae deletion strains, locus YDL005C, strain med2, hits give low values 0.966 | S. cerevisiae deletion strains, locus YDL040C, strain nat1, hits give low values 0.987 | S. cerevisiae deletion strains, locus YDR001C, strain nth1, hits give low values 0.992 | S. cerevisiae deletion strains, locus YDR069C, strain doa4, hits give low values 0.917 | S. cerevisiae deletion strains, locus YDR137W, strain rgp1, hits give low values 1.06 | [2] 0.97 | S. cerevisiae deletion strains, locus YDR159W, strain sac3, hits give low values 1.03 | S. cerevisiae deletion strains, locus YDR195W, strain ref2 1 | S. cerevisiae deletion strains, locus YDR297W, strain sur2, hits give low values 0.978 | S. cerevisiae deletion strains, locus YDR334W, strain swr1, hits give low values 0.957 | S. cerevisiae deletion strains, locus YDR335W, strain msn5, hits give low values 0.965 | S. cerevisiae deletion strains, locus YDR392W, strain spt3, hits give low values 0.95 | S. cerevisiae deletion strains, locus YEL003W, strain gim4, hits give low values 0.973 | S. cerevisiae deletion strains, locus YEL037C, strain rad23, hits give low values 0.966 | S. cerevisiae deletion strains, locus YEL061C, strain CIN8 (second series), hits give low values 0.979 | S. cerevisiae deletion strains, locus YER002W, strain NOP16, hits give low values 1.02 | S. cerevisiae deletion strains, locus YER015W, strain faa2, hits give low values 0.952 | S. cerevisiae deletion strains, locus YER016W, strain bim1, hits give low values 0.985 | S. cerevisiae deletion strains, locus YER111C, strain swi4, hits give low values 0.961 | S. cerevisiae deletion strains, locus YER155C, strain BEM2 (second series), hits give low values 0.953 | S. cerevisiae deletion strains, locus YFR010W, strain ubp6, hits give low values 0.976 | S. cerevisiae deletion strains, locus YGL167C, strain pmr1, hits give low values 0.97 | S. cerevisiae deletion strains, locus YGL173C, strain kem1, hits give low values 0.984 | S. cerevisiae deletion strains, locus YGL227W, strain vid30, hits give low values 0.988 | S. cerevisiae deletion strains, locus YGL240W, strain doc1, hits give low values 0.985 | S. cerevisiae deletion strains, locus YGL253W, strain hxk2, hits give low values 0.978 | S. cerevisiae deletion strains, locus YHR013C, strain ard1, hits give low values 0.952 | S. cerevisiae deletion strains, locus YHR027C, strain rpn1, hits give low values 0.98 | [4] 1.01 | S. cerevisiae deletion strains, locus YHR079C, strain IRE1, hits give low values 1 | S. cerevisiae deletion strains, locus YHR142W, strain chs7, hits give low values 0.946 | S. cerevisiae deletion strains, locus YJL092W, strain hpr5, hits give low values 0.97 | S. cerevisiae deletion strains, locus YJL095W, strain BCK1 (second series), hits give low values 0.963 | S. cerevisiae deletion strains, locus YJL095W, strain BCK1, hits give low values 0.982 | S. cerevisiae deletion strains, locus YJL115W, strain asf1, hits give low values 0.999 | S. cerevisiae deletion strains, locus YJL129C, strain trk1, hits give low values 1.01 | S. cerevisiae deletion strains, locus YJL154C, strain vps35, hits give low values 0.982 | S. cerevisiae deletion strains, locus YJL164C, strain tpk1, hits give low values 0.969 | S. cerevisiae deletion strains, locus YJL166W, strain qcr8, hits give low values 0.979 | S. cerevisiae deletion strains, locus YJL187C, strain SWE1, hits give low values 0.969 | S. cerevisiae deletion strains, locus YJR066W, strain TOR1, hits give low values 0.877 | [5] 0.974 | S. cerevisiae deletion strains, locus YKL160W, strain elf1, hits give low values 0.976 | S. cerevisiae deletion strains, locus YKR026C, strain gcn3, hits give low values 0.989 | S. cerevisiae deletion strains, locus YKR091W, strain srl3, hits give low values 0.981 | S. cerevisiae deletion strains, locus YLL001W, strain dnm1, hits give low values 0.998 | S. cerevisiae deletion strains, locus YLL026W, hits give low values 0.985 | S. cerevisiae deletion strains, locus YLL041C, strain sdh2, hits give low values 0.981 | S. cerevisiae deletion strains, locus YLR027C, strain aat2, hits give low values 0.981 | S. cerevisiae deletion strains, locus YLR113W, strain HOG1, hits give low values 1.05 | S. cerevisiae deletion strains, locus YLR221C, strain rsa3, hits give low values 0.983 | S. cerevisiae deletion strains, locus YLR258W, strain gsy2, hits give low values 0.967 | S. cerevisiae deletion strains, locus YLR262C, strain YPT6 (second series), hits give low values 0.973 | S. cerevisiae deletion strains, locus YLR320W, strain mms22, hits give low values 0.985 | S. cerevisiae deletion strains, locus YLR342W, strain FKS1, hits give low values 0.978 | S. cerevisiae deletion strains, locus YLR357W, strain rsc2, hits give low values 0.857 | S. cerevisiae deletion strains, locus YLR370C, strain arc18, hits give low values 0.98 | S. cerevisiae deletion strains, locus YLR384C, strain iki3, hits give low values 0.957 | S. cerevisiae deletion strains, locus YML120C, strain ndi1, hits give low values 0.978 | S. cerevisiae deletion strains, locus YMR125W, strain sto1, hits give low values 0.958 | S. cerevisiae deletion strains, locus YMR129W, hits give low values 0.989 | S. cerevisiae deletion strains, locus YMR205C, strain PFK2, hits give low values 1.01 | S. cerevisiae deletion strains, locus YMR231W, strain pep5, hits give low values 0.946 | S. cerevisiae deletion strains, locus YNL071W, strain lat1, hits give low values 0.974 | S. cerevisiae deletion strains, locus YNL175C, strain NOP13, hits give low values 1 | S. cerevisiae deletion strains, locus YNL183C, strain NPR1, hits give low values 0.913 | S. cerevisiae deletion strains, locus YNL197C, strain WHI3, hits give low values 1 | S. cerevisiae deletion strains, locus YNL209W, strain ssb2, hits give low values 0.952 | S. cerevisiae deletion strains, locus YNL224C, strain SQS1, hits give low values 1.03 | S. cerevisiae deletion strains, locus YNL248C, strain rpa49, hits give low values 0.999 | S. cerevisiae deletion strains, locus YNL322C, strain KRE1 (second series), hits give low values 0.999 | [6] 0.93 | S. cerevisiae deletion strains, locus YNR049C, strain mso1, hits give low values 0.992 | S. cerevisiae deletion strains, locus YOR001W, strain rrp6, hits give low values 0.959 | S. cerevisiae deletion strains, locus YOR070C, strain gyp1, hits give low values 0.995 | S. cerevisiae deletion strains, locus YOR080W, strain dia2, hits give low values 0.988 | S. cerevisiae deletion strains, locus YOR083W, strain WHI5 (second series), hits give low values 0.999 | S. cerevisiae deletion strains, locus YOR083W, strain WHI5, hits give low values 0.97 | S. cerevisiae deletion strains, locus YOR231W, strain MKK1, hits give low values 1.01 | S. cerevisiae deletion strains, locus YOR265W, strain rbl2, hits give low values 0.99 | S. cerevisiae deletion strains, locus YOR270C, strain vph1, hits give low values 0.942 | S. cerevisiae deletion strains, locus YOR290C, strain snf2, hits give low values 0.966 | [7] 0.961 | S. cerevisiae deletion strains, locus YPL078C, strain atp4, hits give low values 0.982 | S. cerevisiae deletion strains, locus YPL106C, strain sse1, hits give low values 0.915 | S. cerevisiae deletion strains, locus YPL240C, strain hsp82, hits give low values 0.973 | S. cerevisiae deletion strains, locus YPL256C, strain CLN2, hits give low values 1.06

Cc1ccc(Sc2nc(C)c([N+](=O)[O-])c(C)c2C#N)cc1
active: [4] 0.625 | S. cerevisiae deletion strains, locus YLR039C, strain RIC1, hits give low values 0.664 | S. cerevisiae deletion strains, locus YLR262C, strain YPT6, hits give low values 0.732
inactive: [1] 0.969 | S. cerevisiae deletion strains, locus YBR229C, strain ROT2, hits give low values 0.982 | S. cerevisiae deletion strains, locus YDL101C, strain DUN1, hits give low values 0.997 | [2] 0.99 | S. cerevisiae deletion strains, locus YEL061C, strain CIN8, hits give low values 0.934 | S. cerevisiae deletion strains, locus YGR078C, strain PAC10, hits give low values 0.979 | [3] 0.978 | S. cerevisiae deletion strains, locus YHR087W, strain rtc3, hits give low values 0.975 | S. cerevisiae deletion strains, locus YJR043C, strain POL32, hits give low values 0.967 | [5] 0.952 | S. cerevisiae deletion strains, locus YKL190W, strain CNB1, hits give low values 0.977 | S. cerevisiae deletion strains, locus YLR058C, strain SHM2 (second series), hits give low values 0.969 | S. cerevisiae deletion strains, locus YLR085C, strain ARP6, hits give low values 0.883 | S. cerevisiae deletion strains, locus YML094W, strain GIM5, hits give low values 1.01 | S. cerevisiae deletion strains, locus YMR219W, strain ESC1, hits give low values 0.979 | S. cerevisiae deletion strains, locus YMR263W, strain SAP30, hits give low values 0.97 | S. cerevisiae deletion strains, locus YMR307W, strain GAS1, hits give low values 0.763 | S. cerevisiae deletion strains, locus YNL153C, strain GIM3, hits give low values 0.994 | S. cerevisiae deletion strains, locus YNL298W, strain CLA4 (second series), hits give low values 0.947 | [6] 0.974 | S. cerevisiae deletion strains, locus YNR030W, strain Alg12, hits give low values 0.965 | [7] 0.963 | S. cerevisiae deletion strains, locus YPL241C, strain CIN2, hits give low values 1.06 | S. cerevisiae deletion strains, locus YPR135W, strain CTF4, hits give low values 0.828 | S. cerevisiae strains, strain wild type, hits give low values 0.974
